Compounds with a hit are over-represented: about 1.4% of the library has one in this group of screens.
hERG WT inh: blocks the wildtype human KCNH2 potassium channel | Q12809 | U2OS, BacMam KCNH2, thallium flux FluxOr; active compounds read low | activity change, % at 1.84 µM | actives 0.37% (n = 340,000);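 active = maximum activity change below -70%; inconclusive = maximum activity change between -70% and -50%; inactive = maximum activity change above -50%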; note: % is set by controls: 0 for no effect and ±100 for the full control effect
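U2OS cells were transduced with wild-type KCNH2 virus (2.03 x 10^8 / mL) for 4 h at room temperature, then cultured overnight at 37 C. Thallium flux was read with FluxOr dye. Rate constants were normalized to DMSO controls.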
PTHR1 agonist: activates the human parathyroid hormone receptor PTHR1 | Potency, µM (series often up to 115 µM), for inactives: at the highest dose activation, usual class: activators | AID 743266 | actives 0.075% (n = 410,000) | HEK293 GP2 PTHR1 cells, GloSensor cAMP luminescence, 1 h; note: potency is the fitted concentration of half-maximal effect; nearly all actives have a fitted effect of over 55% in size
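HEK-293-derived GP2 cells expressing PTHR1 and a GloSensor cAMP reporter, 3,000/well, plated overnight, given luciferin plus IBMX (each 0.5 mM as added) for 1 h at 37 °C, then compound for 1 h at 37 °C. Luminescence was read after 15 min at room temperature.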
RXFP1 antagonist: RXFP1 (human) relaxin receptor antagonism; HEK293-RXFP1, relaxin-stimulated cAMP HTRF, 30 min; active compounds read low; activity change, negative = inhibition, % at 57.5 µM; actives 0.59% (n = 350,000);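 active = activity change of -60% or lower, but not beyond a set lower limit; inconclusive = change between -60% and -40%, or beyond the set limit; inactive = change above -40%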; note: % is set by controls: 0 for no effect and ±100 for the full control effect
Target sequence (Q9HBX9 whole entry, looked up): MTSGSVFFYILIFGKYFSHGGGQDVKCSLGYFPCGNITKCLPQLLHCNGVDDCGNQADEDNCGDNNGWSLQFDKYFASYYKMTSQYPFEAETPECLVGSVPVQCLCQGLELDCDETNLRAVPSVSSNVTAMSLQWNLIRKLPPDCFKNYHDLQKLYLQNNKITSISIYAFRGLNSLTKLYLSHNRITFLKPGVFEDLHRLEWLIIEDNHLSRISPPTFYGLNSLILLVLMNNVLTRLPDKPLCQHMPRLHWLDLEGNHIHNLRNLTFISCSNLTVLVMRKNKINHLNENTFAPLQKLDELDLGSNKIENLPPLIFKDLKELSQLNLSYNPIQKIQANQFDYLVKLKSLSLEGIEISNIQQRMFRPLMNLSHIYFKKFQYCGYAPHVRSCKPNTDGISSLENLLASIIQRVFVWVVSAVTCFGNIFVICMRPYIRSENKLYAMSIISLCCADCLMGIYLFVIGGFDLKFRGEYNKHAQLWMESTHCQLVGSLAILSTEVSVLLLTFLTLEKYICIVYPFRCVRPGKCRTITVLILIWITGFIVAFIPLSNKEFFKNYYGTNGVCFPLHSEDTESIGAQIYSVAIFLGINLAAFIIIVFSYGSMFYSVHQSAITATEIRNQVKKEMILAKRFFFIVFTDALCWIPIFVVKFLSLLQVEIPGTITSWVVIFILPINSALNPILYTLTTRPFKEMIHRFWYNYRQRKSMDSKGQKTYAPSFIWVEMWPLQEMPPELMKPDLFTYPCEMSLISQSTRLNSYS
RXFP1 ag: activates the human relaxin receptor RXFP1; HEK293T-RXFP1 cAMP TR-FRET, 30 min; response scale: percent of porcine relaxin response, buffer zero; actives 0.3% (n = 370,000); Potency, µM (doses to about 57.5 µM), for inactives: at the highest dose activation, most hits filed as activators; Q9HBX9; note: potency is the fitted concentration of half-maximal effect; % is set by controls: 0 for no effect and ±100 for the full control effect; nearly all actives have a fitted effect of over 60% in size
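Agonist response is measured as cAMP accumulation in an RXFP1-transfected HEK293T line under PDE4 inhibition. Values are scaled between buffer-only and 29 nM porcine relaxin, and EC50s come from standard Hill equation fits.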
KCNH2 3.1 inh: KCNH2 3.1 (human) potassium channel inhibition; U2OS KCNH2 3.1, thallium flux FluxOr; active compounds read low; activity change, % (tested at about 1.8 µM); actives 0.95% (n = 340,000); AID 720553;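 active = maximum activity change below -70%; inconclusive = maximum activity change from -70% to -50%; inactive = maximum activity change above -50%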;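 note: thallium influx rate constant from kinetic fluorescence after stimulation buffer; % is set by controls: 0 for no effect and ±100 for the full control effect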
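We transduce U2OS cells with the mutant 3.1 virus, culture them overnight, load FluxOr with Red40 quencher for 45 min, then add stimulation buffer and read kinetically for 2 min to derive a normalized rate constant.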
Glioma ERSR ind: inducers of ER stress response in human glioma cells; U87-MG GRP78 promoter luciferase reporter, 16 h; AID 602332; actives 0.02% (n = 420,000); Potency, µM, without a hit: at the top dose activation, hits mostly activators; note: potency is the fitted concentration of half-maximal effect; series mostly up to about 76 µM; % of control where 0% means no effect; nearly all actives have a fitted effect of over 35% in size
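Stably transfected U87-MG glioma cells carrying a GRP78-based luciferase sensor; 16 h compound incubation. Luminescence end-point read 10 min after Bright-Glo addition at room temperature.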
The depositor's hits bear a star; i = inactive; ? = inconclusive; nt = no result shown; ! = not confirmed by another sample; [ ] = remark or other dose. Unless noted, calls come from the whole dose curve; as a rule, active = well fitted curve in the direction sought with a large enough effect; inconclusive = small, poorly fitted or top-dose-only effect, or another doubt; inactive = no such curve, though single readings can be large; an effect the other way counts as inactive or inconclusive.

SMILES	hERG WT inh	PTHR1 agonist	RXFP1 antagonist	RXFP1 ag	KCNH2 3.1 inh	Glioma ERSR ind
COC(=O)C1=C(c2ccc(F)cc2OCc2ccccc2)C[C@@H]2CC[C@H]1N2C(=O)NCc1ccc([N+](=O)[O-])cc1	-20	-8%	nt	3%	-88*	-1%
COc1ccccc1CN1CCCC(C(=O)c2ccccc2OC)C1 (stereo not given)	4	i	-6	0%	-19	-3%
COc1cc(CC(=O)N2C[C@H]3C[C@@H](C2)c2cccc(=O)n2C3)cc(OC)c1OC	-199*	-10%	nt	0%	1	-2%
O=[N+]([O-])c1cccc(CN2CCN(Cc3ccc(Cl)cc3)CC2)c1	-9	-16%	?	0%	-84*	1%
COc1ccc(/C=C/C2=CCN(C)CC2)cc1	1	i	-1	-1%	9	5%
CC(C)N1CCN(Cc2cccc([N+](=O)[O-])c2)CC1	0	i	-12	1%	3	-4%
COc1ccc(CN2CCN(C(=O)COc3ccc4ccccc4c3)CC2)c(OC)c1	-24	i	-16	0%	-93*	-4%
CCOC(=O)C1(CCOc2ccccc2)CCN(C2Cc3ccccc3C2)CC1	-11	-33%	-2	2%	-121*	0%
COC(=O)C(O)(c1ccc(N=Cc2ccccc2O)c(C)c1)C(F)(F)F (stereo not given)	-113*	i	-8	1%	5	-1%
CC(C)C(Br)C(=O)NC(N)=O (stereo not given)	nt	nt	5	nt	nt	-5%
O=C(c1cccnc1)c1cc2ccccc2[nH]1	-1	i	-11	2%	3	-1%
O=C1C=CC2C3C(=O)N(c4ccccc4)C(=O)C3C1N2Cc1ccccc1 (stereo not given)	17	-44%	-108*	nt	nt	-14%
O=c1[nH]c(=S)n(C2CC2)c(O)c1C=NCc1ccc(F)cc1	4	-27%	3	25µM*	-15	-2%
CC(C)=CC1C(C(=O)OCN2C(=O)C3=C(CCCC3)C2=O)C1(C)C (stereo not given)	nt	nt	-95*	nt	nt	-2%
Clc1ccc(C(OCCN2CCCCC2)c2ccccc2)cc1 (stereo not given)	-17	-23%	3	0%	-102*	-3%
O=C1NCN(c2ccccc2)C12CCN(C(c1ccccc1)c1nnnn1Cc1ccccc1)CC2 (stereo not given)	nt	-8%	nt	nt	nt	-5%
CCN(CC)c1ccc(CN2CC=C(c3ccc(F)cc3)CC2)cc1	29	-27%[57.5 µM]	?	0%	-24	-10%
COc1cccc(C2CC3C(=O)C=CC2N3Cc2ccccc2)c1 (stereo not given)	18	-96%	24	0%	0	-5%
CN1Cc2ccccc2-n2nncc2C1	0	-25%	nt	nt	-23	-2%
Cc1cccc(NP(=O)(Oc2ccccc2)Oc2ccccc2)c1C	-242*	-39%	-64*	0%	-7	-8%
COc1ccc(CCNC(=O)N2c3ccccc3Sc3ccccc32)cc1	7	-32%[57.5 µM]	-34	nt	-9	-9%
C[C@@H]([C@@H](O)c1ccccc1)N(C)C(=O)Cc1ccccc1	5	i	nt	nt	9	-4%
COc1ccc(CN2CC=C(c3ccc(F)cc3)CC2)cc1Br	11	-21%	-11	2%	-139*	-5%
CN1CCN(Cc2cc(=O)n3ccsc3n2)CC1	6	i	-1	0%	-81*	-9%
c1cncc(C2Nc3cccc4cccc(c34)N2)c1	6	i	-8	2%	2	-2%
SMILES	hERG WT inh	PTHR1 agonist	RXFP1 antagonist	RXFP1 ag	KCNH2 3.1 inh	Glioma ERSR ind
COc1ccc(NP(=O)(Oc2ccc(Cl)cc2)Oc2ccc(Cl)cc2)cc1OC	-30	i	-19	0%	-113*	-6%
N#C/C(=C\c1ccc(O)c(O)c1)C(=O)NCCCNC(=O)/C(C#N)=C/c1ccc(O)c(O)c1	nt	nt	nt	nt	nt	37µM*
N/C(=N\[N+](=O)[O-])N1CCN(C(=O)Oc2ccccc2)CC1	2	-23%	4	4%	11	-1%
CCOC(=O)C1(CCOc2ccccc2)CCN(C(C)CSC)CC1 (stereo not given)	17	-27%	-2	0%	-10	-3%
Cc1ccc2c(Cl)cc(Cl)c(O)c2n1	-6	-2%	-7	nt	-20	28µM*!
O=C1NCN(c2ccccc2)C12CCN(C(CCc1ccccc1)c1nnnn1Cc1ccccc1)CC2 (stereo not given)	nt	-19%	nt	nt	nt	-3%
CN1CC=C(/C=C/c2ccc(-c3ccccc3)cc2)CC1	8	i	-6	2%	-90*	-9%
Fc1ccc(Cn2nnnc2CN2CCC(n3nnc4cc(C(F)(F)F)ccc43)CC2)cc1	-22	-40%	-7	2%	-98*	1%
C=CCN1C(=O)C2(C(C(=O)OCC)=C(N)Oc3ccccc32)c2c1c1ccccc1oc2=O (stereo not given)	-3	i	-1	-1%	-109*	-1%
COc1ccc(N/N=C/c2c(O)n(-c3ccc(C)c(C)c3)c(=O)[nH]c2=O)cc1	-1	i	-14	0%	20	-1%
CCNC(=O)[C@@H]1O[C@@H](n2cnc3c(N)ncnc32)[C@H](O)[C@H]1O	nt	nt	nt	nt	nt	-3%
C/C=C(/C)C(=O)O[C@H]1C(C)=C2[C@H]([C@@H]1OC(=O)CCCCCCC)[C@@](C)(OC(C)=O)C[C@H](OC(=O)CCC)[C@@]1(O)[C@H]2OC(=O)[C@@]1(C)O	nt	nt	nt	nt	nt	0.016µM*!
O=C(NN1C(=O)C2C3C=CC(C4CC34)C2C1=O)c1ccc(Br)cc1 (stereo not given)	9	-41%	-4	-1%	6	-4%
Cc1nn(C(C)(C)C)c(C)c1/C=N/OC(=O)Nc1ccc(Cl)c(Cl)c1	8	-47%	-4	-1%	-29	-16%
CC1=CC2OC3CC4OC(=O)C=CC=CC(=O)OCCC(C)C(O)C(=O)OCC2(CC1)C4(C)C31CO1 (stereo not given)	0	-13%	-39	nt	-29	-7%
CCNC(=O)[C@H]1O[C@@H](n2cnc3c(N)ncnc32)[C@H](O)[C@@H]1O	18	-24%	nt	1.3µM*	14	-3%
